Data: ChEMBL document CHEMBL1201862, “PubChem BioAssay data set” (2004)
The whole screen tested about 410,000 compounds, of which about 7,200 (1.8%) were called active. Roughly 7% stayed inconclusive and do not appear here. This is one part of a sample in which actives are shown more often than they occur. The calls are words filed in the database; no cut-off is given here.

Biological target: TAR DNA-binding protein 43 (Homo sapiens) (UniProt Q13148)
Test: qHTS of TDP-43 Inhibitors.
Assay type: functional

Sequence of TAR DNA-binding protein 43 (Homo sapiens) (Q13148 whole entry): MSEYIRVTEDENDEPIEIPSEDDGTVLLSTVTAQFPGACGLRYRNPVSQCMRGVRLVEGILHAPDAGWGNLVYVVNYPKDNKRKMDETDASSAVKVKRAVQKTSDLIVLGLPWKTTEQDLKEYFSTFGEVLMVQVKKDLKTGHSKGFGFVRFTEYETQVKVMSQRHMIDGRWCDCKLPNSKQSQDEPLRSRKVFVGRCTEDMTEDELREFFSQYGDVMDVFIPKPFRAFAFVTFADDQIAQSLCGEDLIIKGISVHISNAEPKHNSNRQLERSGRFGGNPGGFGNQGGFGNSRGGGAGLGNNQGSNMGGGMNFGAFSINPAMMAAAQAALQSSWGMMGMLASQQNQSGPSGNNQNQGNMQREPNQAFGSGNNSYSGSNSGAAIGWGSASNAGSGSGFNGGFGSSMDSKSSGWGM

Potency, inactive:
COc1ccc2[nH]c3c(C)c4ccncc4c(C)c3c2c1, Clc1ccc(-c2nnc(COc3ncnc4ccccc34)o2)cc1, Cc1ccc(N(Cc2ccccc2)C(=O)c2cc(S(=O)(=O)N3CCOCC3)ccc2Cl)cc1, Cc1ccc(-c2cc(C(=O)N3N=C(C(F)F)CC3(O)C(F)F)c3ccccc3n2)cc1C (configuration not stated), O=C(Nc1cccc(F)c1)c1ccc2c(c1)OCCO2, O=C(Nc1ccccc1)c1ccccc1NS(=O)(=O)c1ccc(Cl)s1, O=C(N/N=C/c1ccc(O)c2ncccc12)c1cccc(Br)c1, CN(C(=O)COC(=O)c1cccnc1Nc1cccc(C(F)(F)F)c1)C1CCS(=O)(=O)C1 (configuration not stated), COc1ccc(Cl)cc1NC(=O)C1CCCN(c2cc(C)nc3ncnn23)C1 (configuration not stated)

Potency, active:
CCOc1cc(N2CCOCC2)c(OCC)cc1NC(=O)Cn1[nH]c(=O)c2ccccc2c1=O 79.4 µM, COc1ccc(OCC(O)COc2ccc(C(=O)O)cc2)cc1 (configuration not stated) 100 µM, O=C(O)Cc1ccccc1Nc1c(Cl)cccc1Cl 15.8 µM
